FBPA coupling cs – coupling enzyme interference in Giardia aldolase counter-screen; activity change, negative = inhibition, % at 58.2 µM, hits read low; actives 0.67% (n = 290,000); coupling enzyme system counterscreen, AmpLite Red fluorescence; AID 2472; in the data active means activity change below about -30%
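Fluorescence at 525 nm excitation and 598 nm emission measured inhibition of the coupled detection system without aldolase. Compounds (at 57.5 uM final) were preincubated 10 min at room temperature with coupling enzyme reagent before a 20 min substrate/AmpLite Red step.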
Tau fluor counter – counter-screen for tau fibril formation inhibitors. tau K18 P301L Alexa594 fluorescence, heparin fibrillization. Potency, µM (top dose mostly 57.7 µM), without a hit: top-dose activity change, negative = decrease. actives 0.93% (n = 280,000). AID 1463; further: potency means the concentration at half of the fitted maximal effect; nearly all actives have a fitted effect of over 55% in size
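Human tau K18 P301L (15 uM unlabeled, 0.24 uM Alexa 594-labeled) in 100 mM sodium acetate pH 7 with 20 uM heparin, 6 hr at 37 C. ThT 30 uM added, 1 hr ambient; Alexa 594 FP and total fluorescence read at 555/632 nm.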
USP1-UAF1 inh – inhibitors of human USP1/UAF1 deubiquitinase; O94782; recombinant USP1/UAF1, Ub-Rhodamine cleavage fluorescence; Potency, µM (titrated, usually from 57.1 µM), for the others: at the top dose activity change, negative = inhibition, actives largely listed as inhibitors; actives 0.23% (n = 390,000); AID 743255; further: potency means the concentration at half of the fitted maximal effect; nearly all actives have a fitted effect of over 60% in size
Target sequence (O94782 whole entry, looked up): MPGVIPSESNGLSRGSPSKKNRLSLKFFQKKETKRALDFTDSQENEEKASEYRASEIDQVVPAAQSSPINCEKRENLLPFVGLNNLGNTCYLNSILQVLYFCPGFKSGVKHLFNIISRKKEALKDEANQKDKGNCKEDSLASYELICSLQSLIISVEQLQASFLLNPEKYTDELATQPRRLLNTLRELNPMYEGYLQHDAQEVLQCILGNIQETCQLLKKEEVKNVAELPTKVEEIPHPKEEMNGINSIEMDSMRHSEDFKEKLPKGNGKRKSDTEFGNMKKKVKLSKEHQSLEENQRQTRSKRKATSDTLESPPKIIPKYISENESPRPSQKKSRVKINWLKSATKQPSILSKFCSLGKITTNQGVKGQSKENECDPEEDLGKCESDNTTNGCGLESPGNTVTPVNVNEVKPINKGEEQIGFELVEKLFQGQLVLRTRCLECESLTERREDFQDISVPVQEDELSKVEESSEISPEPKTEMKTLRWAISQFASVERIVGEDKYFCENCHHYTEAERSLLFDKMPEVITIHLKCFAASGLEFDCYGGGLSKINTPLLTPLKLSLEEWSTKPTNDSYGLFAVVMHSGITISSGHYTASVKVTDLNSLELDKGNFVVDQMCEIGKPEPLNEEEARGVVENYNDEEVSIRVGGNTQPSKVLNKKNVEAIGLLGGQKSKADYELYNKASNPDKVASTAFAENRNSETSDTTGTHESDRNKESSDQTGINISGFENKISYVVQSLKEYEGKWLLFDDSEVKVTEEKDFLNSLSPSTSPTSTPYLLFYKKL
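In this screen, compounds sit with the deubiquitinase complex (1nM) for 15 min at room temperature before Ub-Rho is added at 150nM final. Fluorescence rise is then followed for 6 reads every 60 seconds.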
Tau fibril FP – inhibitors of human tau fibril formation | P10636 | K18 P301L tau heparin fibrillization, Alexa594 FP, 6 h | Potency, µM (series often up to 57.7 µM), inactives show at the top dose activity, negative = inhibition, usual class: inhibitors | actives 0.39% (n = 280,000); further: potency means the concentration at half of the fitted maximal effect; nearly all actives have a fitted effect of over 55% in size
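Recombinant K18 P301L […], labeled with Alexa 594 at 0.24 uM over 15 uM unlabeled; heparin inducer 20 uM final; 37 C, 6 hr; FP endpoint.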
Tau ThT inhib – blocks human tau fibril formation measured by thioflavin T; Potency, µM (top dose mostly 57.4 µM), inactives show at the highest dose activity, negative = inhibition, actives largely listed as inhibitors; P10636; recombinant tau K18 P301L, heparin-induced fibrillization, ThT fluorescence; actives 2.1% (n = 270,000); further: potency means the concentration at half of the fitted maximal effect; nearly all actives have a fitted effect of over 55% in size
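Using a mix of unlabeled (15 uM) and Alexa 594-labeled (0.24 uM) tau K18 P301L, heparin-triggered fibrillization over 6 hr at 37 C was scored by ThT fluorescence.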
* hit, by the source's call; ? = inconclusive; · = no result shown; [ ] = dose if it differs, or a comment. Shown are actives, neighbours in structure and some others; about 2.3% of the full set was active somewhere. Unless noted, the call rests on the fitted dose curve; in most records, active means well fitted curve in the direction sought with a large enough effect; inconclusive means small, poorly fitted or top-dose-only effect, or another doubt; inactive means no such curve, though single readings can be large; an effect the other way counts as inactive or inconclusive. On the % scale 0 is the no-effect control and ±100 the full control effect.

SMILES | FBPA coupling cs | Tau fluor counter | USP1-UAF1 inh | Tau fibril FP | Tau ThT inhib
COc1cccc(NC(=O)CSCc2cc(=O)c3ccc(C)c(C)c3[nH]2)c1 | · | -4% | 5% | -2% | -2%
Cc1cc(NC(=O)c2ccc3c(c2)N(Cc2cccc(Cl)c2)C(=O)c2ccccc2S3(=O)=O)ccc1Br | · | -15% | -11% | ? | 6%
CCC(Sc1nc2cc(OC)c(OC)cc2c(=O)n1CCc1ccc(Cl)cc1)C(=O)NCCOC (stereo not drawn) | · | -7% | -25% | -4% | 3%
COc1ccc(NCC(=O)N/N=C/C=C\c2ccccc2)cc1 | -13 | -4% | -20% | 3% | 0%
S=C1Nc2ccccc2CS1 | · | · | -3% | · | ·
Fc1ccc(-n2ncc3c(Nc4ccc5c(c4)OCCO5)ncnc32)cc1 | · | 11µM*[quencher] | ? | 9% | ?
Cc1ccc(/C=C/C(=O)NCc2ccc(S(N)(=O)=O)cc2)o1 | -6 | -16% | -23% | ? | 25µM*
O=C(c1ccc2c(c1)OCO2)[C@@H]1[C@@H]2C(=O)N(C3CCCCC3)C(=O)[C@@H]2C2c3ccccc3C=CN21 (stereo partly drawn) | -36* | ? | ? | ? | 28µM*
O=C(NCc1ccc2c(c1)OCO2)O[C@@H]1C(=O)c2cc(Br)ccc2O[C@H]1c1ccc2c(c1)OCO2 | -3 | -17% | · | -12% | 1%
COCCN=c1scc(-c2ccccc2)n1/N=C/c1c[nH]c2ccccc12 | -5 | 10µM*[quencher] | -3% | ? | 13µM*
O=C1c2cccc(O)c2C(=O)c2c(O)cc(CO)cc21 | -2 | · | -23% | · | ·
Cc1cccc2c1N(CCCOc1ccccc1)C(=O)C2=O | -4 | -10% | -11% | -1% | ?
N#C/C(=C/c1ccc(N2CCOCC2)o1)c1ccc(Cl)cc1 | -47* | ? | 28µM* | ? | 16µM*
COc1cc(/C=C2\SC(=S)N(NS(=O)(=O)c3ccccc3)C2=O)ccc1O | 12 | -5% | ? | 5% | 14µM*
Cc1cccc(-c2noc(CN(C(=O)c3ccccc3Cl)C(C)C)n2)c1 | · | -19% | -18% | 4% | -10%
Cc1ccc(CNS(=O)(=O)c2cc(C(=O)Nc3cccc(C(F)(F)F)c3)ccc2F)cc1 | · | ? | ? | 14µM* | 22%
CC(=O)N1CCCc2cc(S(=O)(=O)N(C)CC(=O)Nc3ccc(F)c(Cl)c3)ccc21 | · | -6% | -2% | -9% | 12%
O=[N+]([O-])c1ccc(O)c(N=Cc2sc3ccccc3c2O)c1 | -13 | ? | -12% | 2% | 4.5µM*
O=C(Nc1ccc(Cl)c(Cl)c1)OCc1cccnc1 | -1 | ? | -2% | 14µM* | 18%
C=CC1=C2C=C(C3CC3)N(C3CCCCC3)C=C2C(=O)C(C)(OC(=O)c2ccco2)C1=O (stereo not drawn) | -43* | -8%[11.6 µM] | · | -12%[11.6 µM] | -12%[11.5 µM]
Cc1ccc(-c2csc(N/N=C/c3ccco3)n2)cc1 | -3 | ? | -16% | 2% | 14µM*
COc1ccc(C2C(C(C)=O)=C(C)N=c3s/c(=C\c4ccco4)c(=O)n32)c(OC)c1 (stereo not drawn) | -4 | ? | -18% | -6% | 13µM*
COc1ccc(S(=O)(=O)c2cn(C)c3ccc(C)cc3c2=O)cc1 | · | -4% | -14% | -6% | -6%
O=C(NCc1ccco1)c1ccc2c(c1)C(=O)c1ccccc1-2 | 0 | -29% | 7% | ? | 13µM*
CCc1ccc(NC(=O)Cn2c(=O)n(Cc3ccccc3)c(=O)c3oc4ccccc4c32)cc1 | · | -14% | ? | ? | ?
SMILES | FBPA coupling cs | Tau fluor counter | USP1-UAF1 inh | Tau fibril FP | Tau ThT inhib
Oc1[nH]c2ccccc2c1N=Nc1ccccc1F | 1 | -18% | 279% | -1% | ?
O=C1C=C(O)c2c(O)cc(O)c(O)c2C1=O | · | · | -23% | · | ·
Brc1ccc(N/N=C(/N=Nc2nn[nH]n2)c2ccccc2)cc1 | -16 | 8.9µM*[quencher] | -26% | ? | 4.5µM*
COc1ccc(C(c2c[nH]c3ccccc23)c2c[nH]c3ccccc23)cc1O | -4 | 14µM*[quencher] | · | ? | ?
O=C(NN1C(=O)c2ccccc2NC1c1ccc([N+](=O)[O-])o1)c1ccc([N+](=O)[O-])cc1 (stereo not drawn) | -8 | ? | -27% | ? | 3.2µM*
O=C1C=C(NCc2ccccc2)c2ccccc2C1=O | -87* | -25% | 2.5µM* | ? | 14µM*
COc1ccc(N=N/C(C(C)=O)=C(/C)O)cc1 | 2 | -13% | -10% | 2% | 16µM*
COc1cc2cc(NC(C)=O)cc(NCc3ccccc3)c2cc1OC | -22 | · | -27% | · | ·
N#CC1=C(S)N(c2ccccc2)C(c2ccc(-c3ccc(Cl)c(Cl)c3)o2)NC1=O (stereo not drawn) | 0 | -21% | -11% | 25µM* | 16µM*
N#C/C(=C/c1ccc(N2CCCC2)c([N+](=O)[O-])c1)c1nc2ccccc2[nH]1 | -1 | ? | -8% | -13% | 2.5µM*
CC1CCCN(S(=O)(=O)c2ccc(NC(=O)c3cccc(-n4cnnn4)c3)cc2)C1 (stereo not drawn) | -1 | ? | -9% | ? | 12%
O=C(CSc1nnc(SCc2ccccc2Cl)s1)N/N=C/c1c[nH]c2ccccc12 | -13 | 14µM*[quencher] | -22% | ? | -13%
CC1CCN(S(=O)(=O)c2nnc(NC(=O)c3ccc(C(C)C)cc3)s2)CC1 | · | ? | -8% | ? | 2.8µM*
CN(C)c1ccc(N=Cc2nc(-c3ccccc3)oc2O)cc1 | 0 | ? | -40% | -9% | 2.2µM*
COCCCNC(=O)CSC1=Nc2ccccc2C2=NC(CCC(=O)NCc3ccccc3OC)C(=O)N12 (stereo not drawn) | · | 5% | ? | 1% | 10%
COC(=O)c1c(SCC(=O)NC2CCCCC2)[nH]c2ccccc2c1=O | · | · | -16% | · | ·
Clc1ccccc1CNc1nc2ccccc2c2nc(-c3cccnc3)nn12 | · | -11% | 2% | ? | -5%
CC1=C(c2ccc(C)cc2)S(=O)(=O)N=C1N1CCN(c2ccccc2)CC1 | · | -10% | -5% | 1% | -15%
CC(=O)OCC1=C(C(=O)O)N2C(=O)C(NC(=O)Cc3cccs3)C2SC1 (stereo not drawn) | -2 | -30% | · | ? | 20µM*
Cc1ccc2oc(-c3ccc(C)c(NC(=O)c4ccc(-c5ccccc5[N+](=O)[O-])o4)c3)nc2c1 | · | -27% | ? | -9% | ?
COc1cc(C2Nc3cccc4cccc(c34)N2)ccc1O | -7 | · | ? | · | ·
CCCc1cc(-c2[nH]ncc2-c2ccc3c(c2)OCCCO3)c(O)cc1O | 2 | 10µM*[quencher] | -10% | ? | ?
C(=N\Nc1nc(-c2ccccc2)cs1)/c1ccco1 | -5 | 14µM*[quencher] | -11% | ? | 14µM*
O=C(Nc1cc(S(=O)(=O)N2CCCCC2)ccc1Cl)c1ccncc1 | · | · | -21% | · | ·
O=C1CSC(=S)N1N1C(=O)c2cccc([N+](=O)[O-])c2C1=O | -14 | -25% | · | ? | 13µM*
